Experimental findings from the supplement of paper PMC9844399 are described below.

The structures appear in SMILES notation. Counter-ions that a name gives are not always drawn. Values without a mark were called inactive.
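Also: High-content confocal imaging of branched-DNA amplified FISH in 384-well plates, Hoechst-defined nuclei, score is well value minus plate DMSO median over DMSO robust SD, four wells per compound.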

This assay has as its system HeLa. Put plainly: MALAT1 nuclear FISH intensity, robust Z-score vs DMSO; higher = more nuclear MALAT1 lncRNA, active = -3 or less. Particulars: 10 µM; 6 h.
On to `CN(C)CCc1c[nH]c2ccc(C[C@H]3COC(=O)N3)cc12` [Zolmitriptan], for which the “MALAT1 nuclear FISH intensity” value is -0.715.

Turning to `CN1CCN2c3ncccc3Cc3ccccc3C2C1` (stereo not drawn) [Mirtazapine], the “MALAT1 nuclear FISH intensity” value is -0.438.

In the case of `CC1(C)S[C@@H]2[C@H](NC(=O)COc3ccccc3)C(=O)N2[C@H]1C(=O)O` [Penicillin V Potassium], the “MALAT1 nuclear FISH intensity” value was -1.43.

Take `CC[C@@H]1/C=C(\C)C[C@H](C)C[C@H](OC)[C@H]2O[C@@](O)(C(=O)C(=O)N3CCCC[C@H]3C(=O)O[C@H](/C(C)=C/[C@@H]3CC[C@@H](O)[C@H](OC)C3)[C@H](C)[C@@H](O)CC1=O)[C@H](C)C[C@@H]2OC` [Ascomycin (FK-520)]: the “MALAT1 nuclear FISH intensity” value was 0.116.

Take `COCC1=C(C(=O)OC(C)OC(=O)OC(C)C)N2C(=O)[C@@H](NC(=O)/C(=N\OC)c3csc(N)n3)[C@H]2SC1` (stereo partly drawn) [Cefpodoxime Proxetil]: the “MALAT1 nuclear FISH intensity” value is -0.615.

Consider `CCCCCC(=O)/C=C/C=C\C/C=C\C/C=C\CCCC(=O)O` [15-Ketoicosatetraenoic acid], for which the “MALAT1 nuclear FISH intensity” value is 0.0827.

With `CCCN(CCC)CCc1cccc2c1CC(=O)N2`, the “MALAT1 nuclear FISH intensity” value is -0.318.

For `CCN1CCCC1CNC(=O)c1cc(S(N)(=O)=O)ccc1OC` (stereo not drawn) [Sulpiride], the “MALAT1 nuclear FISH intensity” value was -1.43.

For `CC1=C(C)C(=O)C(CCCCC#CCCCC#CCO)=C(C)C1=O`, the “MALAT1 nuclear FISH intensity” value is 0.146.

As to `Cn1ccnc1S` [Methimazole], the “MALAT1 nuclear FISH intensity” value is -0.992.

In the case of `NS(=O)(=O)c1cc2c(cc1Cl)N=CNS2(=O)=O` [Chlorothiazide], the “MALAT1 nuclear FISH intensity” value was -0.425.

For `COc1cc2nc(N(C)CCCNC(=O)C3CCCO3)nc(N)c2cc1OC` (stereo not drawn) [Alfuzosin], the “MALAT1 nuclear FISH intensity” value is -0.416.

In the case of `NNC(=O)c1ccncc1` [Isoniazid], the “MALAT1 nuclear FISH intensity” value is -0.86.

`CN1CCC(=C2c3ccccc3C=Cc3ccccc32)CC1`: the “MALAT1 nuclear FISH intensity” value is -0.0895.

With `Cc1ccc(C(=O)c2ccc(CC(=O)O)n2C)cc1` [Tolmetin sodium dihydrate], the “MALAT1 nuclear FISH intensity” value is -0.389.

As to `CC(C)NCC(O)COc1ccc(COCCOC(C)C)cc1` (stereo not drawn) [Bisoprolol Fumarate], the “MALAT1 nuclear FISH intensity” value was -0.765.

In the case of `Cc1ccc(C(=O)c2cc(O)c(O)c([N+](=O)[O-])c2)cc1` [Tolcapone], the “MALAT1 nuclear FISH intensity” value is -1.19.

In the case of `O=C(O)CCC/C=C\CC1C(O)CC(O)C1/C=C/C(O)COc1cccc(Cl)c1` (stereo not drawn) [Cloprostenol], the “MALAT1 nuclear FISH intensity” value is 1.88.

In the case of `S=c1[nH]cnc2nc[nH]c12` [Mercaptopurine Hydrate], the “MALAT1 nuclear FISH intensity” value was -0.672.

Take `COc1c(C)c2c(c(O)c1C/C=C(\C)CCC(=O)O)C(=O)OC2` [Mycophenolic acid]: the “MALAT1 nuclear FISH intensity” value was -0.749.

For `COc1cccc2c1C(=O)c1c(O)c3c(c(O)c1C2=O)C[C@@](O)(C(=O)CO)C[C@@H]3O[C@H]1C[C@H](N)[C@@H](O)[C@H](C)O1`, the “MALAT1 nuclear FISH intensity” value was -1.13.

For the compound `COc1ccc2cc1Oc1ccc(cc1)C[C@H]1c3cc(c(OC)cc3CCN1C)Oc1c(OC)c(OC)cc3c1[C@H](C2)N(C)CC3` [Tetrandine], the “MALAT1 nuclear FISH intensity” value was -0.0671.

In the case of `CN(C)CCC=C1c2ccccc2CCc2ccccc21`, the “MALAT1 nuclear FISH intensity” value was -0.041.

Turning to `CCS(=O)(=O)CCn1c([N+](=O)[O-])cnc1C` [Tinidazole], the “MALAT1 nuclear FISH intensity” value was -0.751.

Take `CC/C(=C(\c1ccccc1)c1ccc(OCCN(C)C)cc1)c1ccccc1` [Tamoxifen Citrate]: the “MALAT1 nuclear FISH intensity” value is 0.495.

For `CCCCCCCCCCCCC/C=C/[C@@H](O)[C@H](CO)NCCCCCCCC` [C8 Ceramine], the “MALAT1 nuclear FISH intensity” value was -0.263.

On to `CCCCCC[C@@H]([C@@H](C)O)n1cnc2c(N)ncnc21`, for which the “MALAT1 nuclear FISH intensity” value was -0.253.

As for `c1ccc(-c2ccc(CNc3nc(-c4ccccn4)nnc3-c3ccccc3)cc2)cc1`, the “MALAT1 nuclear FISH intensity” value was 2.99.

With `COc1cc(NC(C)CCCN)c2ncccc2c1` (stereo not drawn) [Primaquine Phosphate], the “MALAT1 nuclear FISH intensity” value is -0.684.

Regarding `CC(C)C[C@H](NC(=O)[C@H](Cc1ccccc1)NC(=O)c1cnccn1)B(O)O` [Bortezomib], the “MALAT1 nuclear FISH intensity” value is 8.86.

`CS(=O)(=O)c1ccc(C(=O)Nc2ccc(Cl)c(-c3ccccn3)c2)c(Cl)c1` [Vismodegib (GDC-0449)]: the “MALAT1 nuclear FISH intensity” value was -0.859.

`Cc1cc(C)cc(OCC2CNC(=O)O2)c1` (stereo not drawn) [Metaxalone]: the “MALAT1 nuclear FISH intensity” value was -0.0767.

On to `CCc1nc(N)nc(N)c1-c1ccc(Cl)cc1` [Pyrimethamine], for which the “MALAT1 nuclear FISH intensity” value was -0.304.
